MBNL1-CUG inh = MBNL1-poly(CUG) RNA binding inhibition. Q9NR56. Potency, µM (series often up to 57.5 µM), actives largely listed as inhibitors. 280,000 compounds, 0.036% hits. TR-FRET MBNL1-His/biotin-(CUG)12 binding, 665/545 ratio; active means well fitted inhibition curve with a large enough effect in the signal ratio, with a control signal flat, not every such curve was filed as active; inconclusive means small, poorly fitted or top-dose-only effect, or effect the other way, or a change in a side signal; inactive means no such curve, though single readings can be large or run the other way; the % refers to the signal ratio
Target sequence (Q9NR56 whole entry, looked up): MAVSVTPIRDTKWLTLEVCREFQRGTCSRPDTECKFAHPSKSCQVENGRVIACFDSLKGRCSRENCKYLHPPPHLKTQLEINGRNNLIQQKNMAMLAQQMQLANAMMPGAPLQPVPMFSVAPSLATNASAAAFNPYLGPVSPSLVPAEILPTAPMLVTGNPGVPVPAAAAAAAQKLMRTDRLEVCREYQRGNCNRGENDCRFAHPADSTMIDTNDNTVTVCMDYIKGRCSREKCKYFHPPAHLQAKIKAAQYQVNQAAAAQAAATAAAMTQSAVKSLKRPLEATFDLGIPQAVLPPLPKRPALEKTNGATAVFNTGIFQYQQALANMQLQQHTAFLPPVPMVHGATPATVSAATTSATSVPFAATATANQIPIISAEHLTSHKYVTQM
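Inhibition of protein-RNA binding appears as loss of TR-FRET between terbium anti-His antibody on MBNL1-His and streptavidin-XL665 on biotin-(CUG)12. Activity is normalized to buffer-only and uninhibited-complex controls.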
TCR activator = activators of T cell receptors; primary human leukocytes, anti-CD3, IL-2 HTRF, 48 h; Potency, µM (highest dose often 9.22 µM), usual class: activators; 330,000 tested, under 10 active
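Readout: HTRF IL-2, Eu-cryptate/d2 antibody pair, 320nm excitation, 665nm emission. Stimulus: a-CD3 beads, no co-stimulation. Cells: primary human leukocytes. Exposure: 48 hr with compound.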
PTAP TSG101 blk = blocks PTAP/TSG101 interaction to inhibit HIV-1 budding | Q99816 | Fluorescence polarization, FITC-PTAP peptide / Tsg101 binding | Potency, µM (titrated, usually from 115 µM), usual class: inhibitors | 340,000 tested, under 10 active; active means well fitted inhibition curve with a large enough effect in the main read-out, with a control signal flat, not every such curve was filed as active; inconclusive means small, poorly fitted or top-dose-only effect, or effect the other way, or a change in a side signal; inactive means no such curve, though single readings can be large or run the other way
Target sequence (Q99816 whole entry, looked up): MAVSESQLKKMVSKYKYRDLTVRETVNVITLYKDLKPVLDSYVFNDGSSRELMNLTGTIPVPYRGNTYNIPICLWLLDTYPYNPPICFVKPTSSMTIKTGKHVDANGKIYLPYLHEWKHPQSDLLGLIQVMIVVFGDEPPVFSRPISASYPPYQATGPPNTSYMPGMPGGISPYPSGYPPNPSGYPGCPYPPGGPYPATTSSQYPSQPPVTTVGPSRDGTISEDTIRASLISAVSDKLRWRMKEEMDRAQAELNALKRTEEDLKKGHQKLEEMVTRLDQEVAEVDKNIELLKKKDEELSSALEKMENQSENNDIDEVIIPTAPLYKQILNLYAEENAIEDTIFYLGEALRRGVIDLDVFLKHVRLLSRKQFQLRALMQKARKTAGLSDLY
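Compounds were pin-transferred onto Tsg101 binding domain (10 uM final) in HEPES pH 7.5 buffer, then FITC-PTAP peptide was added at 50 nM final. After 20 min at RT, polarization reported peptide displacement across a qHTS concentration series.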
TSHR antag = blocks TSH signaling through the human TSH receptor; 330,000 compounds, 0.2% hits; TSHR-expressing cells, TSH-stimulated cAMP HTRF, 2 h; active compounds read low; activity change, negative = inhibition, % at 11.5 µM; P16473;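 active means activity change below a set negative limit, meaning inhibition stronger than a set level, cut at about -70% in these data; inconclusive means activity change between two set negative limits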
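Cell-based HTRF cAMP assay; TSHR cells + compound, TSH EC80 (4nM final), 2 h, 37 deg C. Lysis with anti-cAMP cryptate and cAMP-d2, 30 min RT, read 665/620 nm.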
CBFb-RUNX1 inh = blocks binding between human CBF-beta and RUNX1; Potency, µM (top dose mostly 59.8 µM), usual class: inhibitors; Q01196+Q13951; AlphaScreen CBFb-His/RUNX1-biotin binding, biochemical; 230,000 tested, under 10 active
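Bead-based AlphaScreen assay; binding partners His-tagged CBF-beta and biotinylated RUNX1 at 30 nM each. Compound exposure 15 min after a 20-min protein preincubation; bead step 90 min; all steps at room temperature.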
Integrin act MD = integrin-mediated muscular dystrophy alleviation activation. 350,000 compounds, 0.064% hits. alpha7betagal myoblasts, beta-gal FDG fluorescence, 48 h. Potency, µM (titrated, usually from 38.3 µM), most hits filed as activators. AID 624291; further: nearly all actives have a fitted effect of over 60% in size
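alpha7betagal+/- myoblasts (passage 13, 250/well) treated 48 h at 37C with compounds at 1:260 dilution of DMSO stock. Lysed, then beta-galactosidase activity read as FDG fluorescence (ex 480/em 540) after 30 min, with pre-read for autofluorescence.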
MBNL1 TRFRET = blocks human MBNL1 binding to CUG repeat RNA, TR-FRET validation. shares compounds with MBNL1-CUG inh. TR-FRET MBNL1-His / biotin-(CUG)12 binding, 60 min. Potency, µM (titrated, usually from 57.6 µM), hits mostly inhibitors. 140 compounds, 50% hits
MBNL1-CUG Alpha = confirmation of MBNL1-(CUG)12 RNA binding inhibitors, orthogonal format; shares compounds with MBNL1-CUG inh; AlphaScreen MBNL1-His / biotin-(CUG)12 binding; Potency, µM (titrated, usually from 57.7 µM), hits mostly inhibitors; 140 compounds, 30% hits
MBNL1 HTRF CS = counter-screen for MBNL1-poly(CUG) RNA binding inhibitors. shares compounds with MBNL1-CUG inh. His-Menin/biotin-MLL peptide TR-FRET counterscreen. Potency, µM (series often up to 57.6 µM), hits mostly inhibitors. 120 compounds, 20% hits
Hits are given with their value; – = inactive; ? = inconclusive; · = not tested or not shown; [ ] = remark or other dose. An excerpt weighted towards active compounds, which were near 0.26% of everything screened. Unless noted, the call rests on the fitted dose curve; in most records, active means well fitted curve in the direction sought with a large enough effect; inconclusive means small, poorly fitted or top-dose-only effect, or another doubt; inactive means no such curve, though single readings can be large; an effect the other way counts as inactive or inconclusive.

SMILES	MBNL1-CUG inh	TCR activator	PTAP TSG101 blk	TSHR antag	CBFb-RUNX1 inh	Integrin act MD	others
Cc1ccc(NC(=O)CCc2nnc3ccc(NCc4ccco4)nn23)nc1	–	–	–	-96.4	·	–
O=C(OC[C@H]1O[C@@H](OC(=O)c2cc(O)c(O)c(OC(=O)c3cc(O)c(O)c(O)c3)c2)[C@H](OC(=O)c2cc(O)c(O)c(OC(=O)c3cc(O)c(O)c(O)c3)c2)[C@@H](OC(=O)c2cc(O)c(O)c(OC(=O)c3cc(O)c(O)c(O)c3)c2)[C@@H]1OC(=O)c1cc(O)c(O)c(OC(=O)c2cc(O)c(O)c(O)c2)c1)c1cc(O)c(O)c(OC(=O)c2cc(O)c(O)c(O)c2)c1	·	·	·	–	·	·	MBNL1 HTRF CS=37µM
COc1cc(NC(=O)CN(C)S(=O)(=O)c2ccc3c(c2)CC(C)N3C(C)=O)cc(OC)c1OC (stereo unspecified)	–	–	–	–	·	10µM
Cc1cccc(C)c1Nc1oc(-c2ccccc2)nc1-c1ccccc1F	·	·	·	·	–	·
Fc1ccc2[nH]c3c(N4CCc5ccccc5C4)ncnc3c2c1	·	–	–	?	–	–
NC(=O)[C@H]1CCCN1C(=O)[C@H](Cc1cnc[nH]1)NC(=O)[C@@H]1CCC(=O)N1	·	·	·	·	–	·
CC(C)[C@@H](OCc1ccccc1)[C@H](C)/C=N\OC[C@@H](O)[C@@H]1O[C@@H]2OC(C)(C)O[C@@H]2[C@H]1O	·	·	·	·	–[13.1 µM]	·
Cc1cc(OCC(=O)NC(C)C)ccc1Cl	–	–	–	–	–	3.98µM
COc1ccc(CCNC(=O)C2CC(=O)N(c3ccc(C)cc3)C2)cc1OC (stereo unspecified)	–	–	–	–	·	?	MBNL1 TRFRET=?;MBNL1-CUG Alpha=–;MBNL1 HTRF CS=–
CN(C)CCCN(C(=O)c1ccco1)c1nc(-c2ccc(Cl)cc2)cs1	?	–	–	-121	·	–
N#Cc1ccccc1-c1csc(N2CCC(C(N)=O)CC2)n1	·	·	·	–	·	·
COc1ccc(Cn2nnnc2C(c2ccccn2)N2CCN(c3cc(Cl)ccc3C)CC2)cc1 (stereo unspecified)	–	–	–	-92.7	–	–
CC1SCC(=NOCc2ccccc2)CS1 (stereo unspecified)	–	–	–	-70	–	–
CCOC(=O)CCCCC(=O)c1[nH]c(=O)[nH]c1CSc1nnc2c3ccccc3n(C(C)C)c2n1	28µM	–	–	–	–	–	MBNL1 TRFRET=?;MBNL1-CUG Alpha=3.7µM;MBNL1 HTRF CS=–
CC(C)CC1=NN2C(=N)/C(=C\c3coc4ccccc4c3=O)C(=O)N=C2S1	–	–	?	–	–	–
Cc1ccc(-c2csc(Nc3ccc(C(=O)O)cc3)[n+]2Cc2ccccc2)cc1	–	–	–	–	–	8.9µM
C=C1CCC2C(C)(C)[C@H](O)CC[C@@]2(C)[C@@H]1COc1cc(=O)oc2ccccc12 (stereo partly specified)	–	–	–	–	–[2.36 µM]	–
Cc1cc2c(c(=O)n1CCN(C)C)C(c1ccccc1Br)C(C#N)=C(N)O2 (stereo unspecified)	10µM	–	–	–	–	–	MBNL1 TRFRET=13µM;MBNL1-CUG Alpha=–;MBNL1 HTRF CS=26µM
COc1ccc(S(=O)(=O)NCCc2cn3nc(C)c(C)nc3n2)cc1F	?	–	–	-88	·	–
N#CC(C#N)=C1C=CC=CN1/C(=C\c1ccco1)C(=O)c1ccc(-c2ccccc2)cc1	–	–	–	–	–	–
COc1ccc(-c2nc3ccncc3[nH]2)cc1OC	20µM	–	–	–	–	–	MBNL1 TRFRET=6.5µM;MBNL1-CUG Alpha=–;MBNL1 HTRF CS=18µM
Nc1nc2ccc([N+](=O)[O-])cc2s1	·	·	·	·	–	·
OC1c2ccccc2N=C2CCCN21 (stereo unspecified)	·	·	·	·	–	·
COc1ccccc1C(=O)NCCC(=O)Nc1ccncc1	·	–	–	–	·	–
CC(=O)c1cccc(OCC(O)CNCCc2ccc(Cl)cc2)c1 (stereo unspecified)	–	–	–	–	·	–
SMILES	MBNL1-CUG inh	TCR activator	PTAP TSG101 blk	TSHR antag	CBFb-RUNX1 inh	Integrin act MD	others
CCOc1ccc(-n2c(SCC(=O)Nc3cc(C)on3)nc3c(c2=O)SCC3)cc1	?	–	–	-84.9	·	–
N#Cc1nccnc1S(=O)(=O)c1cccs1	–	–	–	-86.5	–	–
CC(=O)Oc1ccc2nc(/C=C/c3ccccc3)oc(=O)c2c1	?	–	–	-78.3	·	–
O=C(Nc1cccnc1Cl)c1cc(-c2cccc(O)c2)on1	7.1µM	–	–	–	·	–	MBNL1 TRFRET=13µM;MBNL1-CUG Alpha=?;MBNL1 HTRF CS=–
COc1cccc(-c2csc(N3CCC(C(N)=O)CC3)n2)c1	·	·	·	–	·	·
CCSC1=NSC2=NC(=O)/C(=C\c3coc4ccccc4c3=O)C(=N)N12	·	–	?	-90.6	–	–
O=C1C2C3C=CC(CO)(O3)C2C(=O)N1c1ccccc1-c1ccccc1 (stereo unspecified)	–	·	–	-73	–	–
CCCC[C@@H]1C[C@H]1C(NS(=O)(=O)c1cccc2cccnc12)c1ccc(-c2ccccc2)cc1 (stereo partly specified)	·	·	·	·	–	·
O=C1/C(=C/c2ccsc2)CC/C1=C\c1cccs1	·	·	·	–	·	·
COc1nc(Cl)cn(-c2ccc(C)cc2)c1=O	?	–	–	–	–	–
COc1ccc(CC(=O)Oc2ccc(C)cc2Br)cc1OC	16µM	–	–	–	·	–	MBNL1 TRFRET=?;MBNL1-CUG Alpha=5.2µM;MBNL1 HTRF CS=16µM
CCCCCCCCCCCCCCOc1ccc(C(=O)O)o1	·	·	·	·	–	·
COc1cc(=O)n(C)c2ccccc12	–	·	–	–	–	2.2µM

Source: PubChem BioAssay (National Center for Advancing Translational Sciences (NCATS))
